Bioassay records from PubChem.
A selection: hits, their analogues and other compounds. The true share with any hit is near 6.6%.
RGS4 inhibitor: blocks human RGS4-accelerated GTP hydrolysis; P49798; Transcreener GDP fluorescence polarization, RGS4-accelerated GTP hydrolysis; Potency, µM (series often up to 114 µM), for the others: at the highest dose activity change, negative = inhibition, most hits filed as inhibitors; actives 0.039% (n = 390,000); AID 504845; further: on the % scale 0 is the no-effect control and ±100 the full control effect; nearly all actives have a fitted effect of over 75% in size
Target sequence (P49798 whole entry, looked up): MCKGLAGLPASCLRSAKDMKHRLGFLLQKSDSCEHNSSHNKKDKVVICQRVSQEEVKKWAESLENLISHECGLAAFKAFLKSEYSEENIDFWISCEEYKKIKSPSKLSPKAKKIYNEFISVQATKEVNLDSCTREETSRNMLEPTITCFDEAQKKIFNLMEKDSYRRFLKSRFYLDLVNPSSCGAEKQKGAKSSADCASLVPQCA
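MLSMR compounds (23 nl, pin-transferred) preincubated 10 min at room temperature with a 500nM (2x) first reagent, then RGS4 at 900nM (2x) plus Transcreener GDP mix added; fluorescence polarization (620/688 nm) read before and after 90 min at 30 °C.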
MCF10A rerep: inducers of DNA re-replication in MCF 10A breast cells; Potency, µM (titrated, usually from 46.1 µM), inactives show at the highest dose activity, positive = re-replication, actives largely listed as activators; AID 624296; MCF 10A DNA re-replication, Hoechst nuclear intensity, 48 h; actives 2.9% (n = 350,000); further: % of control where 0% means no effect; nearly all actives have a fitted effect of over 50% in size
KB-V1 cytotox: kills drug-selected multidrug resistant KB-V1 cells; KB-V1 MDR cells viability, CellTiter-Glo, 72 h; Potency, µM (titrated, usually from 46.1 µM), hits mostly cytotoxic; actives 3.4% (n = 400,000); AID 1347076; further: on the % scale 0 is the no-effect control and ±100 the full control effect; nearly all actives have a fitted effect of over 60% in size
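Luminescent ATP read-out (CellTiter-Glo, 10 min) measures survival of drug-selected KB-V1 MDR cells after 72 h, 37 degrees C compound exposure. Medium: phenol-red-free DMEM, 10% FBS. Values from fitted concentration-response curves.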
KB-3-1 cytotox: kills parental KB-3-1 adenocarcinoma cells. Potency, µM (top dose mostly 46.1 µM), hits mostly cytotoxic. actives 1.4% (n = 400,000). KB-3-1 viability, CellTiter-Glo ATP luminescence, 72 h; further: on the % scale 0 is the no-effect control and ±100 the full control effect; nearly all actives have a fitted effect of over 60% in size
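72 h, 37 °C compound treatment of KB-3-1 parental cells; CellTiter-Glo added, 10 min, luminescence read. Data corrected against DMSO-only plates and normalized before curve fitting.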
TSG101-PTAP inh: blocks PTAP/TSG101 interaction to inhibit HIV-1 budding; Q99816; Fluorescence polarization, FITC-PTAP peptide / Tsg101 binding; Potency, µM (titrated, usually from 115 µM), without a hit: at the top dose activity change, negative = inhibition, most hits filed as inhibitors; 340,000 tested, under 10 active; active means well fitted inhibition curve with a large enough effect in the main read-out, with a control signal flat, not every such curve was filed as active; inconclusive means small, poorly fitted or top-dose-only effect, or effect the other way, or a change in a side signal; inactive means no such curve, though single readings can be large or run the other way; further: % of control where 0% means no effect
Target sequence (Q99816 whole entry, looked up): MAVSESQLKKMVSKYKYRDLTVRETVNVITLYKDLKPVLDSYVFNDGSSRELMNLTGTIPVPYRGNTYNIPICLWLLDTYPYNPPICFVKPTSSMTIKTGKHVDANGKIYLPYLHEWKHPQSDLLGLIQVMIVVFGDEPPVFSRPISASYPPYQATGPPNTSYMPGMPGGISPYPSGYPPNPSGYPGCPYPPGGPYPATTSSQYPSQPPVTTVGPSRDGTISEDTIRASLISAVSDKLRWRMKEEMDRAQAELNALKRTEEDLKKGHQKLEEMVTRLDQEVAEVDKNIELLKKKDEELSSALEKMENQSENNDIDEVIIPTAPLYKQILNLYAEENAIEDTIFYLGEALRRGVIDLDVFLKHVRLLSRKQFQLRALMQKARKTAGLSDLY
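Steps: Tsg101 binding domain dispensed (10 uM final), compounds pinned in DMSO, FITC-labeled PTAP-motif peptide added (50 nM final); after 20 min binding at room temperature, polarization measured.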
SW480 rereplic: induces DNA re-replication in SW480 colon adenocarcinoma cells; SW480 DNA re-replication, Hoechst DNA content imaging, 48 h; Potency, µM (series often up to 46.1 µM), for the others: at the highest dose re-replication activation, most hits filed as activators; actives 1.8% (n = 340,000); AID 624297; further: % of control where 0% means no effect; nearly all actives have a fitted effect of over 55% in size
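Image-based read-out: total Hoechst fluorescence of nuclei (405 nm excitation, 500-530 nm emission), with hits raising the fraction of high-intensity nuclei. SW480 colon cells incubated 48 hr with compounds at 37 C.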
* = called active by the depositor; i = inactive; ? = inconclusive; . = no result given; [ ] = another dose, or the depositor's remark. Unless noted, the call rests on the fitted dose curve; in most records, active means well fitted curve in the direction sought with a large enough effect; inconclusive means small, poorly fitted or top-dose-only effect, or another doubt; inactive means no such curve, though single readings can be large; an effect the other way counts as inactive or inconclusive. Potency means the concentration at half of the fitted maximal effect.

SMILES	RGS4 inhibitor	MCF10A rerep	KB-V1 cytotox	KB-3-1 cytotox	TSG101-PTAP inh	SW480 rereplic
Cc1cccc(-n2nc(C(=O)c3ccco3)cc(-c3nc4ccccc4[nH]3)c2=N)c1	18%	-2%	i	i	-1%	2%
CC1=CC(=C(c2ccc(N)cc2)c2ccc(N)cc2)C=CC1=N	.	6%	?	2.3µM*	.	-3%
Cc1ccc(NC(=O)C(C)c2cccc(C(=O)c3ccccc3)c2)cc1O (stereo not given)	-19%	?	6.5µM*	?	0%	11%
CCOC(=O)Nc1ccc(S(=O)(=O)N2CCOCC2)cc1	-11%	5%	i	i	-3%	-7%
CCc1ccc(NC(=O)CCc2ccc(CC)o2)cc1	-12%	12%	i	i	-1%	7%
COc1ccc(CCNC(=O)CSc2nnc(-c3ccc(F)cc3)c3ccccc23)cc1OC	6%	9%	7.3µM*	i	-11%	12%
Oc1ccc(/C=N/N2CCN(C3c4ccccc4-c4ccccc43)CC2)c(O)c1	6%	6.5µM*	i	i	-2%	?
CC1=C(c2ccc(C)c(C)c2)S(=O)(=O)N=C1N1CCN(c2cccc(C(F)(F)F)c2)CC1	-2%	.	.	.	.	.
O=C(N/N=C/c1cccnc1)c1cc(-c2ccccc2OCc2ccccc2)n[nH]1	-24%	15µM*	?	?	-2%	?
CC(Sc1c[nH]c2ccccc12)C(=O)O (stereo not given)	13%	8.2µM*	i	i	1%	?
CCOC(=O)c1ccc(OC(=O)c2cn(-c3ccc(C)cc3)c(=O)c3ccccc23)cc1	-25%	.	i	i	.	.
COc1ccc2[nH]c(=O)c(CN(C(=O)c3cccc(Cl)c3)c3cccc(C)c3)cc2c1	2%	.	i	i	.	.
O=C(Cc1ccc(Br)cc1)Nc1ncc([N+](=O)[O-])s1	-43%	?	?	21µM*	1%	6%
O=C(CCC(=O)N1CC2CCCN2c2ccccc21)NCc1ccc(F)cc1 (stereo not given)	-23%	.	i	i	.	.
Cc1ccccc1CNC(=O)CCC(=O)N1CCSc2ccccc21	2%	.	.	.	.	.
COC(=O)c1ccccc1NC(=O)N1c2ccccc2Sc2ccccc21	-11%	8.2µM*	i	?	0%	8%
Cc1cc[n+](CC(=O)Nc2cc(C(F)(F)F)ccc2Cl)cc1	11%	23µM*	i	i	3%	-2%
O=C(CCN1Cc2ccccc2C1)c1ccc2c(c1)OCCO2	-49%	-3%	i	i	-15%	13%
Cc1nc(CSc2ccc(Cl)cc2)cc(NCc2ccccc2)n1	-16%[11.4 µM]	8%	?	i	-2%	1%
COc1cc(OC)cc(C(=O)Nc2ccc3oc(-c4ccc(Cl)cc4)nc3c2)c1	7%	.	i	i	.	.
CCc1ccc(N2C(=O)CS(=O)(=O)C23C(=O)N(Cc2ccccc2)c2ccccc23)cc1 (stereo not given)	6%	.	i	i	.	.
CCn1c(SCc2ccccc2C)nc(=O)c2c(C(=O)OC)cc(C3CC3)nc21	19%	.	i	i	.	.
COc1ccc(-c2csc(NC(=S)NC(=O)c3ccco3)n2)cc1Br	30%	?	?	?	-3%	21%
COc1ccccc1N1CCN(C(=O)C(CCSC)NS(=O)(=O)c2ccc3c(c2)oc(=O)n3C)CC1 (stereo not given)	7%	.	i	i	.	.
COc1ccc(OC)c(C2CC(=O)N(c3cccc(C)c3)C3=C2C(=O)OC3)c1 (stereo not given)	-1%	.	i	i	.	.
SMILES	RGS4 inhibitor	MCF10A rerep	KB-V1 cytotox	KB-3-1 cytotox	TSG101-PTAP inh	SW480 rereplic
O=C(CSc1nnc(CNC(=O)c2ccccc2)n1-c1cccc(Cl)c1)Nc1ccccc1F	-4%	.	i	i	.	.
O=C(Nc1ncccn1)c1ccc([N+](=O)[O-])cc1[N+](=O)[O-]	2%	-1%	i	i	-4%	-15%
CCCCOc1ccc(C(O)(CCC)CCN2CCOCC2)cc1 (stereo not given)	6%	?	10µM*	23µM*	-3%	?
COc1ccc(S(=O)(=O)Nc2cccc(N(C)S(C)(=O)=O)c2)cc1Br	12%	1%	15µM*	i	0%	-2%
CC(C)[C@H](NC(=O)c1ccccc1Cl)C(=O)OCC(=O)N1CCCCC1	-7%	-8%	.	.	-4%	5%
CCc1ccccc1NC(=O)Cn1c(=O)nc(-c2ccccc2)c2ccccc21	17%	.	.	.	.	.
CCCC12CN3CC(CCC)(CN(C1)C3c1ccc(OCc3ccccc3)cc1)C2=O (stereo not given)	-4%	.	i	i	.	.
O=C(Nc1ccc(Cl)cn1)c1cccc(S(=O)(=O)N2CCCCC2)c1	2%	29%	i	i	-5%	4%
Cc1ccc(S(=O)(=O)NNC(=O)c2c(O)c3ccccc3[nH]c2=O)cc1	1%[56.9 µM]	5.8µM*	2.6µM*	i	0%	?
CC(C)c1ccccc1OCC(O)CN1CCN(S(=O)(=O)c2ccc([N+](=O)[O-])cc2)CC1 (stereo not given)	0%	8%	?	6.5µM*	-6%	27%
Cc1c(C(=O)Nc2ccc3c(c2)OCCO3)sc2ncnc(N3CCCCC3C)c12 (stereo not given)	-8%	?	?	18µM*	3%	-20%
CC(=O)Nc1ccn(C2OC(C(COC(C)=O)NC(=O)C(CCCCNC(=O)OCc3ccccc3)NC(=O)OC(C)(C)C)C(OC(C)=O)C2OC(C)=O)c(=O)n1 (stereo not given)	31%	.	.	.	.	.
Cc1n[nH]c(C)c1S(=O)(=O)N1CCCC(C(=O)N2CCN(c3ccc(Cl)cc3)CC2)C1 (stereo not given)	-7%	7%	?	i	-5%	?
O=C(CSC1=NC2(CCCCCC2)N=C1c1ccccc1)Nc1ccc2c(c1)OCCO2	-3%	1%	i	i	-2%	14%
Cc1ccc(/C=C2\Sc3ccccc3C2=O)s1	-39%	23µM*	i	i	-9%	9%
COc1cc(OC)cc(C(=O)N(Cc2ccco2)Cc2cccs2)c1	-4%	.	i	i	.	.
COc1ccc(/C=N/NC(=O)c2cccc(COCC(F)(F)C(F)F)c2)cc1	-9%	12%	23µM*	i	-4%	-80%
Cc1ccc(-c2cc(C(F)(F)F)n3nc(C(=O)NCCCn4ccnc4)cc3n2)cc1C	0%	15µM*	i	i	0%	?
Cc1ccc(-c2cc3nc(-c4ccccc4)cc(N4CCOCC4)n3n2)cc1	-3%[11.4 µM]	16µM*	i	i	1%	?
Cc1cc(=O)n(C)c(=O)n1CCCCCCOc1cccc([N+](=O)[O-])c1	-35%	-72%	7.3µM*	?	0%	-119%
Cc1cccc(C)c1NC(=O)c1cc2c(=O)c3ccccc3oc2nc1C(F)(F)F	17%	0%	2.1µM*	i	-3%	17%
